Screens (PubChem)
Most compounds without a hit are left out; they make up all but 14% or so of the library.
4-MU autofl – 4-MU region autofluorescence; compound autofluorescence, 340/450 nm, 4-MU equivalents; active compounds read high; max dye-equivalent concentration, M; actives 11% (n = 59,000); in the data active = max dye-equivalent concentration above about 10 nM; inconclusive = mostly about 1.1 nM to 9.6 nM
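Compounds in 100 mM Tris, pH 8.0, incubated 15 min at room temperature, then fluorescence read at 340 nm excitation/450 nm emission. Signal converted to 4-MU dye-equivalent concentration using an on-plate six-point 4-MU standard curve.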
HADH2 inhib – inhibitors of human HADH2 dehydrogenase. recombinant HADH2, NADH fluorescence, beta-hydroxybutyryl-CoA. Potency, µM (doses to about 57.1 µM), inactives show at the highest dose activity change, negative = inhibition, usual class: inhibitors. actives 3.4% (n = 73,000). AID 886; note: potency is the fitted concentration of half-maximal effect; % is set by controls: 0 for no effect and ±100 for the full control effect; nearly all actives have a fitted effect of over 60% in size
Target sequence (Q99714 whole entry, looked up, one chain of several): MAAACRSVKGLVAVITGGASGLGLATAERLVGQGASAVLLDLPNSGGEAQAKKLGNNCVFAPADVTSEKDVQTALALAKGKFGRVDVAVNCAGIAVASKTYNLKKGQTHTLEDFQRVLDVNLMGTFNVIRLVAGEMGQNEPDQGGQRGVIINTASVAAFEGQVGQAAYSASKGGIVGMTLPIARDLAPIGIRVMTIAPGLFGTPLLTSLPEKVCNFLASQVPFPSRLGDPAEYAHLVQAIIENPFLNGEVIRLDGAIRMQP
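Activity measured as NADH fluorescence gain (360/450 nm), taken as the change between first and last reads of a 4-min kinetic run. Conditions: pH 9.0 Tris buffer, 20 nM E. coli-expressed His-tagged enzyme, 1 mM NAD+, 90 uM beta-hydroxybutyryl-CoA; 15-min compound preincubation.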
A350 autofl – A350 region autofluorescence. Compound autofluorescence, 340/450 nm, Alexa 350 dye-equivalents; active compounds read high. max dye-equivalent concentration, M. actives 11% (n = 59,000). AID 590; in the data active = max dye-equivalent concentration above about 10 nM; inconclusive = mostly about 1.1 nM to 9.6 nM
HSD17B inh – HSD17B dehydrogenase inhibition; actives 7.6% (n = 75,000); recombinant HSD17B10, NADH fluorescence kinetic; Potency, µM (doses to about 57.1 µM), for inactives: top-dose activity change, negative = inhibition, most hits filed as inhibitors; Q99714;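 note: the protocol describes HADH2 (HSD17B10) and not the HSD17B4 of the title; potency is the fitted concentration of half-maximal effect; % is set by controls: 0 for no effect and ±100 for the full control effect; nearly all actives have a fitted effect of over 70% in size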
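Activity followed as NADH fluorescence increase (ex 360, em 450 nm) every 30 seconds for 4 min, using final 90 uM beta-hydroxybutyryl CoA and 1 mM NAD+. Recombinant His-tagged enzyme, 20 nM, pH 9.0 Tris buffer, 15 min compound preincubation.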
CRE Fsk mod – modulators of forskolin-stimulated CRE signaling in CHO cells | CHO CRE-bla reporter (cAMP response element driving beta-lactamase), forskolin EC10, beta-lactamase ratio | actives 2.5% (n = 71,000) | Potency, µM (series often up to 38.2 µM), for inactives: top-dose activity change, negative = inhibition, most hits filed as activators; active = well fitted activation curve with a large enough effect in the signal ratio, with a control signal flat, not every such curve was filed as active; inconclusive = small, poorly fitted or top-dose-only effect, or effect the other way, or a change in a side signal; the % refers to the signal ratio; note: potency is the fitted concentration of half-maximal effect; % of control where 0% means no effect
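Cells were plated overnight at 37 °C, exposed to compound titrations plus EC10 NKH 477 for 3 h, then given CCF4 dye for 2 h at room temperature. Blue/green (460/530 nm) ratio was converted to %Activity and AC50 values calculated.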
AID923 – qHTS Assay for Allosteric/Competitive Inhibitors of Caspase-1: Spectroscopic Profiling in AFC Spectral Region; Potency, µM (top dose mostly 57.5 µM), inactives show at the highest dose fluorescence increase, most hits filed as activators; AID 923, 2007; compound fluorescence, AFC spectral region (405/520 nm); actives 1.1% (n = 75,000); note: potency is the fitted concentration of half-maximal effect; 0% is about no effect
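Compound autofluorescence profiled at 405 nm ex/520 nm em during kinetic caspase 1 run (50 nM enzyme, 5 uM Ac-WEHD-AFC, HEPES pH 7.5, 10 mM DTT). Titration up to 57 uM; baseline from regression intercept, normalized to AFC standard curve.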
Starred values were filed as active, the others as inactive; i = inactive; ? = inconclusive; / = no result shown; [ ] = dose if it differs, or a comment. Unless noted, calls come from the whole dose curve; as a rule, active = well fitted curve in the direction sought with a large enough effect; inconclusive = small, poorly fitted or top-dose-only effect, or another doubt; inactive = no such curve, though single readings can be large; an effect the other way counts as inactive or inconclusive.

SMILES	4-MU autofl	HADH2 inhib	A350 autofl	HSD17B inh	CRE Fsk mod	AID923
c1ccc(C[C@@H](Nc2cccnc2)c2ccccc2)cc1	i	2%[11.4 µM]	i	1%[11.4 µM]	17%[7.6 µM]	1%[11.5 µM]
O=C1c2cccc3c(N4CCCCC4)ccc(c23)C(=O)N1c1ccccn1	2.2e-08M*	-1%	2.8e-08M*	3%	?	18%
COc1ccc(C)cc1S(=O)(=O)N(CC(=O)N1CCCC1)c1ccccc1	i	17%	i	7%	?	-1%
c1ccc(-c2cc3c(-n4cccc4)ncnc3o2)cc1	3.4e-08M*	25µM*	5.4e-08M*	32µM*	28%	1%
CCC(C)c1ccc(O)c(NC(=O)c2ncn[nH]2)c1 (stereo not drawn)	i	-10%	i	-2%	-5%	-2%
CCCCn1c(=O)[nH]c(=O)c2c1nc(-c1ccc(C#N)cc1)n2C1CCCC1	4.3e-07M*	32µM*	7.2e-07M*	25µM*	?	1%
CC(NC(=O)c1ccnc(C(C)(C)C)c1)c1ccccc1 (stereo not drawn)	i	11%	i	0%	1%	-1%
N#CC1=C(N)Oc2c(ccc3cccnc23)C1c1cccnc1 (stereo not drawn)	2e-07M*	-27%	2.3e-07M*	?	?	20%
COc1ccc(-n2ncc3c(NCCCN4CCOCC4)ncnc32)cc1	i	6%	?	32µM*	12%	0%
c1ccc(C2Nc3ccccc3-c3nc4ccccc4n32)nc1 (stereo not drawn)	2.1e-06M*	/	2.4e-06M*	/	/	/
CCCn1c(C)nc2c(NCCN3CCOCC3)nc(C)nc21	/	13%	/	23%	5%	0%
CCN(CC)c1nc(C)c2c(c1C#N)CC(C)(C)OC2	1.8e-07M*	/	2e-07M*	/	/	/
COC(=O)C/C=C\[C@@H](C)[C@@H](/C=N\O[C@@H](C)c1cn([C@H]2COC[C@H]2O)nn1)NS(=O)(=O)c1ccc(C)cc1	/	19%[11.4 µM]	/	2%[11.4 µM]	/	-1%[11.5 µM]
O=c1cc(-c2ccccc2)[nH]c2ccccc12	i	-13%	i	?	?	1%
COC(=O)C/C=C\[C@@H](C)[C@@H](/C=N\OC[C@@H]1O[C@H](c2ccccc2)C=C[C@@H]1Oc1ccc(OC)cc1)NS(=O)(=O)c1ccc(C)cc1	/	1%[11.4 µM]	/	2%[11.4 µM]	/	0%[11.5 µM]
Cc1ccc(-n2ncc3c(NCCCn4ccnc4)ncnc32)c(C)c1	/	-2%	/	2%	-11%	-1%
OCC1OC(/C=C\c2ccccc2)C=CC1Oc1ccc2c(c1)OCO2 (stereo not drawn)	/	1%[11.4 µM]	/	-5%[11.4 µM]	/	0%[11.5 µM]
Cc1cc(NC(=O)c2cccc(S(=O)(=O)N3CCCCCC3)c2)n(-c2ccccn2)n1	i	15%	i	9%	24%	0%
CN(C(=O)c1ccccc1)c1nc2ccccc2s1	i	-12%	i	2%	4%	-1%
COc1ccc(CCCC(=O)O)c(C)c1	i	-6%	i	-12%	-11%	5%[11.5 µM]
Cc1ccc2nc(NC(=O)c3cccs3)sc2c1	1.8e-08M*	-7%	2.3e-08M*	?	-24%	-2%
COc1ccc(-c2nc(CSCC(=O)N3CCC(C(N)=O)CC3)c(C)o2)cc1OC	/	?	/	25µM*	?	-1%
NCCCCN=C(N)N	1.2e-08M*	-6%	1.5e-08M*	-2%	?	0%
COCCn1c(-c2ccc(-c3ccccc3Cl)o2)nc2c1c(=O)[nH]c(=O)n2CC(C)C	6.5e-07M*	i	8.5e-07M*	6.3µM*	?	2%
O=C(OC1Cc2c(O)cc(O)cc2OC1c1cc(O)c(O)c(O)c1-c1c(C2Oc3cc(O)cc(O)c3CC2OC(=O)c2cc(O)c(O)c(O)c2)cc(O)c(O)c1O)c1cc(O)c(O)c(O)c1 (stereo not drawn)	/	/	/	7.9µM*	/	-3%
CCc1c(C)c2ccc(OCC(=O)N(C)C)c(C)c2oc1=O	1.2e-08M*	25µM*	1.2e-08M*	32µM*	6.3µM*	-2%
